The results in this text go back to PubChem BioAssay AID778 (Sanford-Burnham Center for Chemical Genomics, 2007).

Each structure is given as a SMILES string. About 20,000 (21%) of roughly 96,000 compounds were called active. The list is a sample of the results. Values without a mark were called inactive.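 How the source made its calls: active means CYP2C19 inhibition above a set limit at 5 µM in the primary screen (cut at about 50% in these data); inactive means the rest.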

For the assay, the target named is Cytochrome P450 2C19 (Homo sapiens) (UniProt P33261). Nature of the assay: blockers of cytochrome P450 2C19 activity – biochemical, luminescence, ADME assay, primary screen (AID 778).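 Further: plate controls were negative control wells for no effect and 2.5 mM tranylcypromine positive control for full effect.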 The settings on record: CYP2C19 Supersomes, luciferin-H EGE luminescence, 30 min; at 5 µM; hits give high values.
Chain of Cytochrome P450 2C19 (Homo sapiens) (P33261 whole entry, looked up): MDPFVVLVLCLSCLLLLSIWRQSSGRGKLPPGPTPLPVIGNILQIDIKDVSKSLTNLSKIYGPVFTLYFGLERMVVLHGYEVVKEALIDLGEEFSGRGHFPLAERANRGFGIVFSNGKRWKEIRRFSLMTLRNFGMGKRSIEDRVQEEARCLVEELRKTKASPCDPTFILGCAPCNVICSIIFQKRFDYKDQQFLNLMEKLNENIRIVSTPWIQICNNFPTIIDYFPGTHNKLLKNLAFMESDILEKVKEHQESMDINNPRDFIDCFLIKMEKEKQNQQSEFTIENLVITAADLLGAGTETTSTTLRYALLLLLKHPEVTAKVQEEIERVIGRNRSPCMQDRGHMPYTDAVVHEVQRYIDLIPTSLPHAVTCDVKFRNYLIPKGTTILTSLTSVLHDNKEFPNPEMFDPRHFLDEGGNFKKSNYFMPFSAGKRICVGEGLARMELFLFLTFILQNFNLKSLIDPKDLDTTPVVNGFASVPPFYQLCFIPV
`Cc1cc(C(=O)COC(=O)CCCN2C(=O)c3ccccc3C2=O)c(C)n1C`: the inhibition was -0.8%.

Turning to `Cc1ccc(CNC(=O)COc2ccc(S(=O)(=O)NC(C)C)cc2)cc1`, the inhibition is 38.8%.

As for `COc1ccc(S(=O)(=O)N2CCCC2)c(C)c1C`, the inhibition was 72.2% (active).

`CCc1ccccc1NC(=O)c1cccs1`: the inhibition was -1%.

On to `COCCCN1C(=O)c2ccc(C(=O)Nc3ccc(OC)cc3OC)cc2C1=O`, for which the inhibition was 61.8% (active).

For `O=C(Oc1ccccc1)c1ccc2nccnc2c1`, the inhibition was 20.3%.

As for `C[N+]1(CCNC(=O)/C=N/O)CCCCC1`, the inhibition was 3.7%.

Take `COC(=O)CNC(=O)c1ccc2c(c1)S(=O)(=O)c1ccccc1C2=O`: the inhibition is -4.3%.

With `Cc1ccc(C(=O)c2c(NC(=O)c3ccccc3)sc(C)c2C)cc1`, the inhibition is 23.7%.

As for `CCOc1ccc(CN2CCCN(C)CC2)cc1`, the inhibition was -4.6%.

Take `CCOC(=O)N1CCN(CC(=O)n2c(C)c(C)c3ccccc32)CC1`: the inhibition was 37.1%.

Consider `NS(=O)(=O)c1ccc(NS(=O)(=O)/C=C/c2ccccc2)cc1`, for which the inhibition was 38.8%.

For the molecule `CCOC(=O)N1CCN(C(=O)C2CCN(S(C)(=O)=O)CC2)CC1`, the inhibition was -15%.

Turning to `CSc1nnc2c(n1)OC(c1ccsc1)N(C(C)=O)c1ccccc1-2` (configuration not stated), the inhibition was 5.9%.

As to `CCN(CC)C(=O)C1CCC(C)(C(=O)O)C1(C)C` (configuration not stated), the inhibition is -4.4%.

Turning to `Cn1c2ccccc2c2c(C(=O)N3CCN(c4ccc(F)cc4)CC3)cn(C3CCCC3)c(=O)c21`, the inhibition was 85.8% (active).

On to `CCOC(=O)c1[nH]c2ccc(C)cc2c1N=C(C)N(C)C`, for which the inhibition is -13%.

Consider `Cc1ccc(S(=O)(=O)N2CCN(C(=O)CCC(=O)NC3CCCc4ccccc43)CC2)cc1` (configuration not stated), for which the inhibition was 23.8%.

`c1ccc(-c2nnc(SCc3nc4ccccc4[nH]3)o2)cc1`: the inhibition was 95.2% (active).

For `CCN(c1ccccc1)S(=O)(=O)c1ccc(N)cc1`, the inhibition is 12.9%.

Regarding `O=C(CSc1ncccn1)NC(=O)NCc1ccccc1`, the inhibition was 13.9%.

For `N#Cc1nc(Cc2cccc3ccccc23)oc1NCc1ccc2c(c1)OCO2`, the inhibition is 48.7%.

For the molecule `CN(c1ccccc1)c1ccc(/C=c2\s/c(=C(/C#N)C(=O)C(C)(C)C)n(Cc3ccco3)c2=O)cc1`, the inhibition was 5.4%.

On to `CCOC(=O)C1(Cc2ccc(O)cc2)NC(c2ccccc2F)C2C(=O)N(C)C(=O)C21` (configuration not stated), for which the inhibition is -4.2%.

With `COc1ccccc1CSc1nc2ccccc2[nH]1`, the inhibition is 51.7% (active).

For the molecule `Cc1cc(C)cc(NC(=O)c2cccc(NC(=O)C3C4CC5OC(=O)C3C5C4)c2)c1` (configuration not stated), the inhibition was 3%.

In the case of `CCCc1nc2oc3c(OCC)ncnc3c2c2c1COC(C)(C)C2`, the inhibition was -9.9%.

On to `Cn1c(C(=O)N2CCC(C(N)=O)CC2)cc2c(=O)n(C)c3ccccc3c21`, for which the inhibition is -10.1%.

In the case of `CCCCN(CC)CCCNC(=O)CS(=O)(=O)Cc1nc(-c2cccc(OC)c2)oc1C`, the inhibition was -1.1%.

Turning to `CC(C)OC(=O)C(C#N)c1nc2ccccc2nc1N1CCN(Cc2ccccc2)CC1` (configuration not stated), the inhibition was 30.6%.

As to `CCC(C)NC(=O)N[C@@H](CCSC)C(=O)O` (some centres not stated), the inhibition was -1.9%.

Take `O=C(c1ccccc1)N1CCN(c2ccc([N+](=O)[O-])c(NCc3ccco3)c2)CC1`: the inhibition was 82.3% (active).

`Cn1c(C(=O)OC(C(=O)NC2CCCCC2)c2ccccn2)cc2sccc21` (configuration not stated): the inhibition is 67.2% (active).

As to `CCCCCCCC(=O)NC(Nc1ccccc1OC)C(Cl)(Cl)Cl` (configuration not stated), the inhibition was 3.6%.

For the molecule `CCCNS(=O)(=O)c1ccc(CCC(=O)NCc2cccnc2)cc1`, the inhibition is 22.4%.

As to `Cc1ccc(S(=O)(=O)NCc2cn3ccsc3n2)c(C)c1`, the inhibition was 11.3%.

Take `CC(C)c1ccc(OCC(O)Cn2cnc3ccccc32)cc1` (configuration not stated): the inhibition was 7.2%.

Turning to `CCN(c1ccccc1)S(=O)(=O)c1ccc(NC(=O)C(C)(C)C)cc1`, the inhibition was 9.3%.

For the molecule `Cc1nc2nc(C)c(CCC(=O)N3CCN(c4ccccc4)CC3)c(C)n2n1`, the inhibition was 7.2%.

As for `O=C(CSCc1ccccc1Cl)NNC(=O)c1ccccc1`, the inhibition is 40.1%.

Consider `COc1ccccc1CNC(=O)C1CCCN(S(=O)(=O)c2cccc3cccnc23)C1` (configuration not stated), for which the inhibition is 16%.

For the molecule `CCC(C)NC(=O)CCCc1ccccc1` (configuration not stated), the inhibition was 58.1% (active).

Turning to `O=C1c2oc3ccccc3c(=O)c2C(c2cccc(O)c2)N1c1ccccn1` (configuration not stated), the inhibition was 38.4%.

On to `CCC(C)n1[nH]c(=O)cc1N` (configuration not stated), for which the inhibition was 6.5%.

As to `CCOC(=O)C1CCCN(C(=O)CN(c2ccc(OC)cc2)S(=O)(=O)c2c(C)noc2C)C1` (configuration not stated), the inhibition is 12.3%.

On to `CCCOC(=O)c1[nH]c2c(c1C)C(=O)CC(c1cc(OC)c(OC)c(OC)c1)C2` (configuration not stated), for which the inhibition was 38.4%.

As for `CCOc1ccc(NC(=O)Nc2cc(C)on2)cc1`, the inhibition was 22.7%.

Turning to `O=C(Nc1ncccn1)c1cccs1`, the inhibition is -3.9%.

On to `Cc1cc(C(=O)CSc2nc(N)cc(=O)[nH]2)c(C)n1CCc1ccc(Cl)cc1`, for which the inhibition is 37%.

For `O=C(Nc1nsc(-c2ccccc2)n1)c1ccncc1`, the inhibition is 93.3% (active).

Consider `CCOC(=O)c1sc(NC(=O)CSc2nnc(-c3ccco3)o2)c(C(=O)OCC)c1C`, for which the inhibition was 25.2%.

For the molecule `O=C(NCc1ccco1)C1CCCN(S(=O)(=O)c2ccccc2)C1` (configuration not stated), the inhibition is 40.8%.

In the case of `CSC1=NCCN1C(=O)c1ccc(S(=O)(=O)N2CCOCC2)cc1`, the inhibition was 13.3%.

With `Cc1noc(C)c1C(=O)N(CC(=O)NC1CCCC1)Cc1ccccc1F`, the inhibition is -7.6%.

With `COc1ccccc1Nc1nc(N)nc(CN(C)C2CCCCC2)n1`, the inhibition was -23.9%.

Regarding `Cc1nc(NCc2ccccc2)c(C(N)=O)c2c1COC(C)(C)C2`, the inhibition is 48.5%.

In the case of `CSc1ccccc1C(=O)Nc1cccc(C(C)=O)c1`, the inhibition is 3.3%.

Consider `CC1Oc2ccccc2N(Cc2cccnc2)C1=O` (configuration not stated), for which the inhibition is 26.8%.

In the case of `Cc1cc(C)c2nc(SCCC#N)nc(C)c2c1`, the inhibition is 53.5% (active).

For the molecule `Cc1cc(C(=O)O)c(S(C)(=O)=O)s1`, the inhibition is -6.4%.

For the molecule `CCc1ccc(CNC(=O)CCc2nc(-c3cccs3)no2)cc1`, the inhibition is 37.6%.

Regarding `CCC(=O)NC(=Nc1nc2ccccc2s1)NC(=O)CC`, the inhibition is -0.9%.

Take `Fc1ccc(CNc2nc3ccccc3n3nnnc23)cc1`: the inhibition is 6%.

In the case of `CCOc1nnc(C)c2c(C)n(-c3cccc(Cl)c3)nc12`, the inhibition is 45.7%.

Take `COc1ccc(-c2nnco2)cc1OC`: the inhibition is 11.8%.

With `COc1ccc(OC)c(NC(=O)c2cnn(-c3ccccc3Cl)c2NC(=O)c2ccco2)c1`, the inhibition is -0.9%.

As for `Cc1ccc(S/C(=N\S(=O)(=O)c2ccc(Cl)cc2)c2ccccc2)cc1`, the inhibition is 24.1%.

`N#Cc1nc(Cc2ccccc2)oc1NCCc1ccccc1`: the inhibition is 64.7% (active).

As to `COc1cccc(C(=O)Nc2ccc(N3CCCC3)cc2)c1`, the inhibition was 48.4%.

For the molecule `c1csc(-c2nc(-c3ccncc3)no2)c1`, the inhibition was 72.2% (active).

In the case of `CC(C)(CNC(=O)c1cc(=O)[nH]c2ccccc12)N1CCOCC1`, the inhibition is 4.2%.

With `O=C(Nc1ccccc1)c1ccc2c(c1)OCO2`, the inhibition is 81.4% (active).

For `CCCCn1nc(C(=O)N2CCc3ccccc32)c2ccccc2c1=O`, the inhibition is 69.6% (active).

Take `CC(=C1C(=O)c2ccccc2C1=O)N1CCN(c2ccccn2)CC1`: the inhibition is 13.1%.

With `CCc1ccc(NC(=O)CS(=O)CC(=O)NCCCc2ccccc2)cc1` (configuration not stated), the inhibition was 2.7%.

For `OC(C#CCN1CCOCC1)(c1ccccc1)C1CCCCC1` (configuration not stated), the inhibition is 36.7%.

Regarding `COc1ccc(CC(=O)Nc2ccc(-c3nnc(-c4ccccc4)o3)cc2)cc1`, the inhibition is 18%.

With `O=C1c2cccc3cc(Br)cc(c23)C(=O)N1Nc1ccccc1`, the inhibition is 29.2%.

On to `CC(C)CC(=O)Nc1cc(C(F)(F)F)ccc1N1CCOCC1`, for which the inhibition is 32.1%.

Consider `Cc1ccsc1/C=C1\SC(N2CCOCC2)=NC1=O`, for which the inhibition was 29%.

On to `FC(F)(F)c1cccc(NC(=S)Nc2cccc(Cl)c2)c1`, for which the inhibition is 74.9% (active).

For the molecule `COc1cccc(Oc2ccc(N)cc2)c1`, the inhibition is 64.1% (active).

Regarding `O=C(Nc1cccn(Cc2c(Cl)cccc2Cl)c1=O)c1ccc(Cl)cc1`, the inhibition was 79.9% (active).

As to `Cc1nc(CNS(=O)(=O)c2ccc(Oc3ccccc3)cc2)cs1`, the inhibition is 73.1% (active).

As to `Cn1c(-c2ccc(F)cc2)cnc1SCC(=O)NCc1ccco1`, the inhibition is 10.8%.

For the molecule `Clc1ccc(-n2nnnc2CN2CCCCC2)cc1Cl`, the inhibition is 27.7%.

On to `CC1(C)CC(O)C(CCC(O)c2ccccc2)C(C)(C)N1` (configuration not stated), for which the inhibition is -6.9%.

Consider `C#CCSc1nnc(-c2sc3ccccc3c2Cl)o1`, for which the inhibition was 25.2%.

Turning to `Cc1ccc(S(=O)(=O)C2(S(=O)(=O)c3ccc(C)cc3)CCCC2)cc1`, the inhibition is 83.3% (active).

Turning to `CN(C)S(=O)(=O)c1ccc(Oc2ccc(S(=O)(=O)N(C)C)cc2)cc1`, the inhibition is 19.7%.

`CCN(CC)C(=O)CN(c1cccc(OC)c1)S(=O)(=O)c1ccc(C)cc1`: the inhibition is 64.9% (active).

With `Cc1ccc(C)c(S(=O)(=O)n2cnc3ccccc32)c1`, the inhibition is -11.2%.

In the case of `CCOC(=O)C1(C(F)(F)F)N=C(N(C)C)OC(N(C)C)=N1`, the inhibition was -7.2%.

For `CCCCn1ccnc1C(=O)c1cccc(S(=O)(=O)N2c3ccccc3CC2C)c1` (configuration not stated), the inhibition was 83.1% (active).

As for `Cc1ccc2cc(CCNC(=O)c3c(-c4ccccc4Cl)noc3C)c(=O)[nH]c2c1`, the inhibition was 21%.

On to `Cc1ccccc1-c1ccc(Nc2ccc(C(=O)N3CCOCC3)cc2)nn1`, for which the inhibition is 34.2%.

As for `O=C(O)CSCNC(=O)CC12CC3CC(CC(C3)C1)C2`, the inhibition was 11.3%.

Usually inhibition stands for the drop in the measured response relative to a control, in per cent.
